Data taken from the supplement of paper PMC9262897, “Low-cost anti-mycobacterial drug discovery using engineered E. coli” (Nature Communications, 2022).
Where a name gives a salt, the structure may show the parent alone. ± gives the standard deviation of the averaged measurements.

How the values were obtained:
Experiment in all cases: growth (OD600 after 10 h); higher = more growth (less inhibition)
[1] = tested on: E. coli TESEC Alr+ wild-type control; conditions: compound 0.1 mM; raw OD600 reference: median of DMSO wells 0.241, cell-free background 0.041
Protocol: (§1)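 TESEC Mtb Alr E. coli, or the Alr+ wild-type control, in 384-well plates with Prestwick library compounds at 0.1 mM and 1% DMSO, across arabinose induction levels of 1E3 to 1E7 nM. Growth is read as OD600 after 10 h at 37 °C in triplicate biological replicates.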

[2] = tested on: E. coli TESEC Mtb Alr; conditions: compound 0.1 mM
Protocol: as §1

[3] = tested on: E. coli TESEC Mtb Asd; conditions: compound 0.1 mM
Protocol: (§2)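 TESEC E. coli strains in which the native enzyme is deleted and replaced by arabinose-inducible Mtb Asd, DapB, CysH or TrpD, each grown in its selective medium. Strains were screened against the Prestwick library at 0.1 mM and 1% DMSO in 384-well format at low and high arabinose induction. Growth is read as OD600 after 10 h in triplicate.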

[4] = tested on: E. coli TESEC Mtb DapB; conditions: compound 0.1 mM
Protocol: as §2

[5] = tested on: E. coli TESEC Alr+ wild-type control; conditions: compound 0.1 mM; raw OD600 reference: median of DMSO wells 0.49, cell-free background 0.052
Protocol: (§3)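 TESEC Mtb Alr E. coli (ΔaraC ΔtolC ΔentC Δalr ΔdadX, arabinose-inducible Mtb Alr) or the Alr+ wild-type control strain, grown in defined M9-fructose medium without D-alanine in 96-well plates with Prestwick library compounds at 0.1 mM and 1% DMSO. Low Alr induction is 0.1 µM arabinose and high induction is 10 mM arabinose.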

[6] = tested on: E. coli TESEC Mtb Alr; conditions: compound 0.1 mM; remark: listed apart in the source
Protocol: as §3

[7] = arabinose 1000 nM, raw OD600 reference: median of DMSO wells 0.294, cell-free background 0.041
[8] = arabinose 10000 nM, raw OD600 reference: median of DMSO wells 0.264, cell-free background 0.041
[9] = arabinose 100000 nM, raw OD600 reference: median of DMSO wells 0.201, cell-free background 0.041
[10] = arabinose 1000000 nM, raw OD600 reference: median of DMSO wells 0.193, cell-free background 0.041
[11] = arabinose 10000000 nM, raw OD600 reference: median of DMSO wells 0.146, cell-free background 0.041
[12] = arabinose induction (level): High, raw OD600 reference: median of DMSO wells 0.331, cell-free background 0.041
[13] = arabinose induction (level): Low, raw OD600 reference: median of DMSO wells 0.417, cell-free background 0.041
[14] = arabinose induction (level): High, raw OD600 reference: median of DMSO wells […], cell-free background 0.041
[15] = arabinose induction (level): Low, raw OD600 reference: median of DMSO wells 0.227, cell-free background 0.041
[16] = arabinose 100 nM, raw OD600 reference: median of DMSO wells 0.413, cell-free background 0.052
[17] = arabinose 10000000 nM, raw OD600 reference: median of DMSO wells […], cell-free background 0.052

C=C(C)[C@@H]1[C@H]2OC(=O)[C@@H]1[C@]1(O)C[C@H]3O[C@]34C(=O)O[C@H]2[C@]14C [Picrotoxinin]
growth [1]: 0.253 ± 0.0051 | growth [2, 7]: 0.314 ± 0.023 | growth [2, 8]: 0.2631 ± 0.002 | growth [2, 9]: 0.215 ± 0.023 | growth [2, 10]: 0.186 ± 0.0029 | growth [2, 11]: 0.138 ± 0.0029 | growth [3, 12]: 0.343 ± 0.016 | growth [3, 13]: 0.461 ± 0.003 | growth [4, 14]: 0.197 ± 0.0075 | growth [4, 15]: 0.216 ± 0.0066 | growth [5]: 0.479 ± 0.082 | growth [6, 16]: 0.401 ± 0.011 | growth [6, 17]: 0.351 ± 0.0093

O=c1[nH]c2ccccc2n1C1CCN(CCCC(c2ccc(F)cc2)c2ccc(F)cc2)CC1 [Pimozide]
growth [1]: 0.164 ± 0.013 | growth [2, 7]: 0.243 ± 0.0073 | growth [2, 8]: 0.2629 ± 0.0026 | growth [2, 9]: 0.226 ± 0.045 | growth [2, 10]: 0.106 ± 0.0046 | growth [2, 11]: 0.142 ± 0.004 | growth [3, 12]: 0.209 ± 0.024 | growth [3, 13]: 0.396 ± 0.015 | growth [4, 14]: 0.186 ± 0.015 | growth [4, 15]: 0.227 ± 0.035 | growth [6, 16]: 0.417 ± 0.0074 | growth [6, 17]: 0.307 ± 0.034

COc1cc([C@@H]2c3cc4c(cc3[C@H](O)[C@H]3COC(=O)[C@H]23)OCO4)cc(OC)c1OC [Podophyllotoxin]
growth [1]: 0.222 ± 0.0075 | growth [2, 7]: 0.298 ± 0.016 | growth [2, 8]: 0.271 ± 0.0092 | growth [2, 9]: 0.168 ± 0.012 | growth [2, 10]: 0.163 ± 0.0082 | growth [2, 11]: 0.1495 ± 0.0008 | growth [3, 12]: 0.443 ± 0.027 | growth [3, 13]: 0.46 ± 0.053 | growth [4, 14]: 0.212 ± 0.012 | growth [4, 15]: 0.261 ± 0.027 | growth [5]: 0.545 ± 0.085 | growth [6, 16]: 0.403 ± 0.015 | growth [6, 17]: 0.298 ± 0.0059

CN(C)C(=O)Oc1cccc([N+](C)(C)C)c1 [Neostigmine bromide]
growth [1]: 0.256 ± 0.0033 | growth [2, 7]: 0.316 ± 0.0053 | growth [2, 8]: 0.273 ± 0.0057 | growth [2, 9]: 0.225 ± 0.033 | growth [2, 10]: 0.19 ± 0.0043 | growth [2, 11]: 0.168 ± 0.0075 | growth [3, 12]: 0.222 ± 0.028 | growth [3, 13]: 0.331 ± 0.14 | growth [4, 14]: 0.204 ± 0.0094 | growth [4, 15]: 0.232 ± 0.064 | growth [6, 16]: 0.404 ± 0.012 | growth [6, 17]: 0.339 ± 0.011

CCC(=O)O[C@H]1CC[C@H]2[C@@H]3CCC4=CC(=O)CC[C@]4(C)[C@H]3CC[C@]12C [Testosterone propionate]
growth [1]: 0.157 ± 0.016 | growth [2, 7]: 0.145 ± 0.0086 | growth [2, 8]: 0.261 ± 0.0051 | growth [2, 9]: 0.12 ± 0.0075 | growth [2, 10]: 0.107 ± 0.0037 | growth [2, 11]: 0.117 ± 0.015 | growth [3, 12]: 0.336 ± 0.065 | growth [3, 13]: 0.454 ± 0.04 | growth [4, 14]: 0.214 ± 0.0086 | growth [4, 15]: 0.189 ± 0.002 | growth [5]: 0.351 ± 0.039 | growth [6, 16]: 0.269 ± 0.18 | growth [6, 17]: 0.148 ± 0.025

C[C@]12CCC(=O)C=C1CC[C@@H]1[C@@H]2C(=O)C[C@]2(C)C(=O)CC[C@@H]12 [Adrenosterone]
growth [1]: 0.212 ± 0.0061 | growth [2, 7]: 0.273 ± 0.015 | growth [2, 8]: 0.245 ± 0.0058 | growth [2, 9]: 0.163 ± 0.0036 | growth [2, 10]: 0.131 ± 0.011 | growth [2, 11]: 0.123 ± 0.0015 | growth [3, 12]: 0.256 ± 0.03 | growth [3, 13]: 0.445 ± 0.023 | growth [4, 14]: 0.202 ± 0.007 | growth [4, 15]: 0.225 ± 0.032 | growth [5]: 0.533 ± 0.083 | growth [6, 16]: 0.406 ± 0.014 | growth [6, 17]: 0.2946 ± 0.0019

CN(C)C(=O)Oc1ccc[n+](C)c1 [Pyridostigmine iodide]
growth [1]: 0.248 ± 0.011 | growth [2, 7]: 0.305 ± 0.0085 | growth [2, 8]: 0.25 ± 0.0086 | growth [2, 9]: 0.253 ± 0.012 | growth [2, 10]: 0.181 ± 0.0086 | growth [2, 11]: 0.138 ± 0.0049 | growth [3, 12]: 0.335 ± 0.049 | growth [3, 13]: 0.434 ± 0.076 | growth [4, 14]: 0.195 ± 0.017 | growth [4, 15]: 0.221 ± 0.0064 | growth [6, 16]: 0.404 ± 0.017 | growth [6, 17]: 0.355 ± 0.0089

N[C@@H]1C[C@H]1c1ccccc1 [Tranylcypromine hydrochloride]
growth [1]: 0.241 ± 0.013 | growth [2, 7]: 0.285 ± 0.018 | growth [2, 8]: 0.28 ± 0.0083 | growth [2, 9]: 0.203 ± 0.02 | growth [2, 10]: 0.19 ± 0.0048 | growth [2, 11]: 0.141 ± 0.0022 | growth [3, 12]: 0.354 ± 0.034 | growth [3, 13]: 0.388 ± 0.012 | growth [4, 14]: 0.183 ± 0.0098 | growth [4, 15]: 0.23 ± 0.012 | growth [6, 16]: 0.411 ± 0.011 | growth [6, 17]: 0.371 ± 0.024
